# PubChem BioAssay (NCI)
# The panel holds about 79,000 compounds, 15% with a hit somewhere; the sample as a whole holds those more often. Values without a mark were called inactive. Calls of active or inactive are those of the source. Rule as the data show it: active = growth inhibition above about 70%; inactive = the rest.
# Experiments:
# [1] = NCI Yeast Anticancer Drug Screen. Data for the rad52 strain (AID 147);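 also: 0% = growth of vehicle-treated control cultures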; details: S. cerevisiae rad52 mutant growth inhibition, hits give high values
# How it was run: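 Compounds are applied to a genetically defined yeast strain lacking normal DNA damage repair, and inhibition of growth is expressed relative to cultures given vehicle only.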
# [2] = NCI Yeast Anticancer Drug Screen. Data for the wt1 strain (AID 149);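 also: 0% = growth of vehicle-treated wt1 cultures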; details: S. cerevisiae wt1 strain (SPY 50644) growth inhibition, hits give high values
# How it was run: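 Readout: yeast growth inhibition, normalised to vehicle controls, in the wt1 strain exposed to test compounds.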
# [3] = NCI Yeast Anticancer Drug Screen. Data for the rad50EPP+ strain (AID 151);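 also: 0% = growth of vehicle-treated control cultures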; details: S. cerevisiae rad50 mutant strain, hits give high values
# How it was run: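 Compounds were applied to the rad50EPP+ yeast strain, which bears a defined DNA repair alteration, and growth inhibition was determined relative to vehicle-treated cultures.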
# [4] = NCI Yeast Anticancer Drug Screen. Data for the mgt1 strain (AID 153); details: S. cerevisiae mgt1 mutant growth inhibition, hits give high values
# How it was run: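 Strain: mgt1 yeast, one of a set carrying defined DNA damage repair or cell cycle control alterations. Compound-treated growth compared with vehicle.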
# [5] = NCI Yeast Anticancer Drug Screen. Data for the rad50 strain (AID 155);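 also: 0% = growth of vehicle-only cultures of the same strain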; details: S. cerevisiae rad50 strain growth inhibition, hits give high values
# How it was run: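 Compounds were tested on a yeast strain with an engineered DNA damage repair alteration; the reported value is growth inhibition normalised to vehicle treatment.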
# [6] = NCI Yeast Anticancer Drug Screen. Data for the mec2-1 strain (AID 157); details: S. cerevisiae mec2-1 strain, hits give high values
# How it was run: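 Strain: mec2-1 (DNA repair/cell cycle alteration). Compound exposure, then growth measured; inhibition expressed relative to vehicle.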
# [7] = NCI Yeast Anticancer Drug Screen. Data for the rad14 strain (AID 159);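 also: 0% = growth of vehicle-treated control cultures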; details: S. cerevisiae rad14 strain growth inhibition, hits give high values
# How it was run: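 Compound-treated yeast with a defined DNA-repair lesion; growth inhibition normalised to vehicle-treated cultures.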
# [8] = NCI Yeast Anticancer Drug Screen. Data for the sgs1 mgt1 strain (AID 161);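 also: 0% = growth of cultures given vehicle only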; details: S. cerevisiae sgs1 mgt1 strain, hits give high values
# How it was run: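 Inhibition of yeast growth, normalised to vehicle-treated controls, is reported for a strain bearing genetic alterations in DNA damage repair.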
# [9] = NCI Yeast Anticancer Drug Screen. Data for the CLN2oe strain (AID 163);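 also: 0% = growth of vehicle-only control cultures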; details: S. cerevisiae CLN2oe strain, hits give high values
# How it was run: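 Growth of a genetically modified yeast strain is measured after compound exposure and compared with cultures given vehicle alone.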
# [10] = NCI Yeast Anticancer Drug Screen. Data for the bub3 strain (AID 167); details: S. cerevisiae bub3 mutant strain, hits give high values
# How it was run: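 Growth of a checkpoint-deficient yeast mutant is measured after compound exposure. Values represent inhibition relative to vehicle.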
# [11] = NCI Yeast Anticancer Drug Screen. Data for the wt2 strain (AID 169);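 also: 0% = growth of vehicle-treated yeast cultures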; details: S. cerevisiae wt2 strain growth inhibition, hits give high values
# How it was run: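 This strain belongs to a panel of yeast strains with defined genetic alterations in DNA damage repair or cell cycle control. Compounds are applied, and growth inhibition is measured against vehicle-treated cultures.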
# [12] = NCI Yeast Anticancer Drug Screen. Data for the mlh1 strain (AID 171);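 also: 0% = growth of vehicle-treated control cultures of the same strain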; details: S. cerevisiae mlh1 strain growth inhibition, hits give high values
# How it was run: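 Growth of the mutant yeast strain after compound exposure, expressed as inhibition relative to vehicle-only controls.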
# [13] = NCI Yeast Anticancer Drug Screen. Data for the sgs1 strain (AID 173);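 also: 0% = growth of vehicle-only control cultures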; details: S. cerevisiae sgs1 mutant, hits give high values
# How it was run: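 Growth of a yeast strain bearing a defined genetic alteration is measured after compound treatment. Inhibition is expressed relative to vehicle-only controls.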
# [14] = NCI Yeast Anticancer Drug Screen. Data for the mlh1 rad18 strain (AID 175); details: S. cerevisiae mlh1 rad18 strain growth inhibition, hits give high values
# How it was run: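 Read-out is yeast growth inhibition, calculated against vehicle-only controls. The compound was applied to a strain engineered with DNA damage repair alterations.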
# [15] = NCI Yeast Anticancer Drug Screen. Data for the rad18 strain (AID 177); details: S. cerevisiae rad18 mutant growth inhibition, hits give high values
# How it was run: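 Growth of the mutant yeast strain after compound exposure, normalised to vehicle-only cultures.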
# [16] = at 5.0 µM (retest, dose inferred, filed as 0.5)
# [17] = at 50.0 µM (retest, dose inferred, filed as 5.0)
smiles,measurement,setting,value
C[N+]1(CCCl)CC[N+](C)(CCCl)CC1 (stereo not given),growth inhibition,[1]; at 1.2 µM,0%
same,growth inhibition,[1]; at 3.7 µM,3%
same,growth inhibition,[1]; at 11.0 µM,5%
same,growth inhibition,[1]; at 33.0 µM,36%
same,growth inhibition,[1]; at 100.0 µM,95% (active)
same,growth inhibition,[2]; at 1.2 µM,0%
same,growth inhibition,[2]; at 3.7 µM,-1%
same,growth inhibition,[2]; at 11.0 µM,1%
same,growth inhibition,[2]; at 33.0 µM,14%
same,growth inhibition,[2]; at 100.0 µM,95% (active)
same,growth inhibition,[3]; at 1.2 µM,0%
same,growth inhibition,[3]; at 3.7 µM,0%
same,growth inhibition,[3]; at 11.0 µM,2%
same,growth inhibition,[3]; at 33.0 µM,7%
same,growth inhibition,[3]; at 100.0 µM,56%
same,growth inhibition,[4]; at 1.2 µM,-2%
same,growth inhibition,[4]; at 3.7 µM,1%
same,growth inhibition,[4]; at 11.0 µM,3%
same,growth inhibition,[4]; at 33.0 µM,29%
same,growth inhibition,[4]; at 100.0 µM,97% (active)
same,growth inhibition,[5]; at 1.2 µM,1%
same,growth inhibition,[5]; at 3.7 µM,2%
same,growth inhibition,[5]; [16],18%
same,growth inhibition,[5]; at 11.0 µM,4%
same,growth inhibition,[5]; at 33.0 µM,48%
same,growth inhibition,[5]; [17],95% (active)
same,growth inhibition,[5]; at 50.0 µM,97.2% (active)
same,growth inhibition,[5]; at 100.0 µM,96% (active)
same,growth inhibition,[6]; at 1.2 µM,-3%
same,growth inhibition,[6]; at 3.7 µM,-3%
same,growth inhibition,[6]; [16],21%
same,growth inhibition,[6]; at 11.0 µM,2%
same,growth inhibition,[6]; at 33.0 µM,81% (active)
same,growth inhibition,[6]; [17],99% (active)
same,growth inhibition,[6]; at 50.0 µM,96.7% (active)
same,growth inhibition,[6]; at 100.0 µM,98% (active)
same,growth inhibition,[7]; at 1.2 µM,1%
same,growth inhibition,[7]; at 3.7 µM,3%
same,growth inhibition,[7]; at 11.0 µM,7%
same,growth inhibition,[7]; at 33.0 µM,56%
same,growth inhibition,[7]; at 100.0 µM,96% (active)
same,growth inhibition,[8]; [16],29%
same,growth inhibition,[8]; [17],98% (active)
same,growth inhibition,[8]; at 50.0 µM,96.1% (active)
same,growth inhibition,[9]; at 1.2 µM,-3%
same,growth inhibition,[9]; at 3.7 µM,-2%
same,growth inhibition,[9]; at 11.0 µM,3%
same,growth inhibition,[9]; at 33.0 µM,32%
same,growth inhibition,[9]; at 100.0 µM,95% (active)
same,growth inhibition,[10]; at 1.2 µM,1%
same,growth inhibition,[10]; at 3.7 µM,1%
same,growth inhibition,[10]; [16],78% (active)
same,growth inhibition,[10]; at 11.0 µM,-5%
same,growth inhibition,[10]; at 33.0 µM,29%
same,growth inhibition,[10]; [17],98% (active)
same,growth inhibition,[10]; at 50.0 µM,97% (active)
same,growth inhibition,[10]; at 100.0 µM,97% (active)
same,growth inhibition,[11]; at 1.2 µM,0%
same,growth inhibition,[11]; at 3.7 µM,0%
same,growth inhibition,[11]; at 11.0 µM,1%
same,growth inhibition,[11]; at 33.0 µM,14%
same,growth inhibition,[11]; at 100.0 µM,94% (active)
same,growth inhibition,[12]; at 1.2 µM,0%
same,growth inhibition,[12]; at 3.7 µM,-1%
same,growth inhibition,[12]; at 11.0 µM,0%
same,growth inhibition,[12]; at 33.0 µM,13%
same,growth inhibition,[12]; at 100.0 µM,94% (active)
same,growth inhibition,[13]; at 1.2 µM,0%
same,growth inhibition,[13]; at 3.7 µM,-1%
same,growth inhibition,[13]; at 11.0 µM,1%
same,growth inhibition,[13]; at 33.0 µM,34%
same,growth inhibition,[13]; at 100.0 µM,96% (active)
same,growth inhibition,[14]; [16],13%
same,growth inhibition,[14]; [17],97% (active)
same,growth inhibition,[14]; at 50.0 µM,97.6% (active)
same,growth inhibition,[15]; at 1.2 µM,-2%
same,growth inhibition,[15]; at 3.7 µM,-1%
same,growth inhibition,[15]; at 11.0 µM,5%
same,growth inhibition,[15]; at 33.0 µM,61%
same,growth inhibition,[15]; at 100.0 µM,97% (active)
